Source: the supplement of paper PMC10338343
± gives the standard deviation. Over roughly 6,600 sequences, “pre-steady-state target cleavage rate” has its median near 0.07; the highest 2% begin near 0.72. For the sample, the highest values were picked, then their nearest neighbours and some sequences at random.

System: MIWI (PIWIL1) piRISC loaded with Kctd7 piRNA (30 nt)
Assay: pre-steady-state target cleavage rate (min^-1); MIWI and MILI are mouse PIWI proteins and EfPiwi is from a freshwater sponge; tags in brackets are library labels; higher = faster piRNA-guided slicing of the target
Details: guide: Kctd7 piRNA 5'p-UGUUAAUCUCUCAGAGAAGGUGACAGUGAU; auxiliary factor: 500 nM mouse GTSF1
Description: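 Cleave-'n-Seq: a library of target RNAs (target site embedded in constant flanks, ACAGCATTCCGCGTTAGTGATATCCG... 5' flank; DNA-blocked outside the site) at 0.1 nM was incubated with 1 nM active mouse MILI or MIWI piRISC (synthetic 5'-monophosphorylated piRNA guide) with or without 500 nM mouse GTSF1 at 33 °C for 1 min to 16 h. Uncleaved targets were sequenced and normalised to non-target controls, and the pooled three trials were fitted to a burst-and-steady-state model to give the pre-steady-state cleavage rate (min^-1; k3 is constrained to at most 1e-4). Sequence is the target site only; target names encode pairing extent (gX:gY) and contiguous / 1-mismatch / 2-mismatch / bulge geometry. Fits with R² ≤ 0 are excluded.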

Sequence | pre-steady-state target cleavage rate
UUCUGAGUCACCUUCUCUGAGAGAUUAACA | 0.657 ± 0.059
UACACUGUCCACCUUCUCUGAGAGAUUAACA | 0.496 ± 0.038
UAGACUGACACCUUCUCUGAGAGAUUAACA | 0.62 ± 0.035
AUCACUGUCAACUUCUCUGAGAGAUUAACA | 0.793 ± 0.045
UAGUGACUCACGUUCUCUGAGAGAUUUUGA | < 0.0001
AUCACUGUCAGCUUCUCUGAGAGUUUAACA | 0.149 ± 0.018
UUCACUCACACCUUCUCUGAGAGAUUAAGA | 0.0618 ± 0.011
AUCACAGUCACCAUCUCUGAGAGAUUAACA | 0.771 ± 0.036
UUCACUGUCACCUUGCUCUGAGAGAUUAACA | 0.747 ± 0.11
UAGUGACUCACCUUCUUUGAGAGAUUAACA | 0.196 ± 0.021
UUCACUGUCACCAUCUCUGUGAGAUUAACA | 0.215 ± 0.015
UUCUCUGUCACCAUCUCUGAGAGAUUAACA | 0.514 ± 0.023
UUGUGUGUCACCUUCUCUGAGAGAUUAACA | 0.571 ± 0.025
UAGUGACAGUGCCUUCUCUGAGAGAUUAACA | 0.356 ± 0.034
AUCUACUGUCACCUUCUCUGAGAGAUUAACA | 0.719 ± 0.041
AGUCACUGUCACCUUCUCUGAGAGAUUAACA | 0.833 ± 0.057
AUUCACUGUCACCUUCUCUGAGAGAUUAACA | 0.737 ± 0.036
UUCACUGUCUGCUUCUCUGAGAGAUUAACA | 0.639 ± 0.038
UAGUGACUCACCUUCUCUGACAGAUUAACA | 0.393 ± 0.048
UACAGUGUCACCUACUCUGAGAGAUUAACA | 0.585 ± 0.038
UAGACUGUCACCCUUCUCUGAGAGAUUAACA | 0.517 ± 0.042
UAGAGUGUCACCAUCUCUGAGAGAUUAACA | 0.741 ± 0.045
AUCACUGUCGCCUUCUCUGAGAGAUUAACA | 0.819 ± 0.053
UUCACUGUCACCUUGUCUGAGAGAUUUUGA | 1.06 ± 0.27

Sequence | pre-steady-state target cleavage rate
UAGACUGUCACCUCCUCUGAGAGAUUAACA | 0.744 ± 0.035
UACACUGUCACCAUUCUCUGAGAGAUUAACA | 0.674 ± 0.035
UAGACUGUCACGUUCUCUGAGUGAUUAACA | 0.00628 ± 0.0015
AUCACUGUCACCUUCUCUCUGAGAUUAACA | 0.0402 ± 0.0095
UAGUGUGUCACCUUCUCUGAGAGAUUAUCA | 0.219 ± 0.026
UAGAGUGUCAGCUUCUCUGAGAGAUUAACA | 0.772 ± 0.044
UAGAAUGUCACCUUCUCUGAGAGAUUAACA | 0.652 ± 0.038
UAGUCUAGUCACCUUCUCUGAGAGAUUAACA | 0.67 ± 0.035
UAGUGAGUCAGCCUUCUCUGAGAGAUUAACA | 0.176 ± 0.02
UAGUGACACAGCUUCUCUGAGAGUUUAACA | 0.0412 ± 0.0084
UAGUCUCUCACCUUCUGUGAGAGAUUAACA | 0.00482 ± 0.0046
AUCUCUGUCACCUUCUCUGAGAGUUUAACA | 0.711 ± 0.12
AUCACUGUCACCUUCACUGAGUGAUUAACA | 0.0332 ± 0.007
AUCACUGUCACCUUCUUCUGAGAGAUUAACA | 0.212 ± 0.046
UAGUGACAGUCCUUCUCUGAGAGAUAAUCA | 0.00284 ± 0.0022
UAGUGUGUCACCUACUCUGAGAGAUUAACA | 0.598 ± 0.054
AUCACUGUCACCUGUCUCUGAGAGAUUAACA | 0.651 ± 0.038
UAGUGACACACCUUCACUGAGACAUUAACA | 0.17 ± 0.029
UUCACUGCUCACCUUCUCUGAGAGAUUAACA | 0.669 ± 0.044
UUCACUGUCACCAUUCUCUGAGAGAUUAACA | 0.725 ± 0.029
UAGUGUGUCACCUUCUCUGAGUGAUUAUCA | 0.00944 ± 0.0044
UAGUCUGUCACCUUCGCUGAGAGAUUAACA | 0.416 ± 0.035
UAGCCUGUCACCUUCUCUGAGAGAUUAACA | 0.752 ± 0.056
UAGACUUCACCUUCUCUGAGAGAUUAACA | 0.576 ± 0.04

Sequence | pre-steady-state target cleavage rate
UAGGCUGUCACCUUCUCUGAGAGAUUAACA | 0.803 ± 0.045
AUCACUGUCACCAUCUCUGAGAGAUUAACA | 0.795 ± 0.048
UAGUGAGUCACCUUCACUCAGAGAUUAACA | 0.0317 ± 0.0057
UUCACUGUCACCUUCUCUGAGGGAUUAACA | 0.51 ± 0.024
UAGACUGUCUCCUUCUCUGAGAGAUUAACA | 0.662 ± 0.04
AUCACUGUCACCUCCUCUGAGAGAUUAACA | 0.802 ± 0.033
UACACUGACACCUUCUCUGUGAGAUUAACA | 0.181 ± 0.019
AUUACUGUCACCUUCUCUGAGAGAUUAACA | 0.713 ± 0.032
UAGACUGUCACCUACUCUGAGAGUUUAACA | 0.147 ± 0.023
AUCACUGUCACCUUCCCUGAGAGAUUAACA | 0.449 ± 0.064
UACACUGUCACCUUCUCUGAGAGAUUAACC [g2:g28:cont:t1C] | 0.391 ± 0.034
UAGUCUGUGACCUUCUGUGAGAGAUUAACA | 0.399 ± 0.028
UUCACUGUGACCUUCUCUGAGAGAUAAACA | 0.214 ± 0.023
AUCACAGUCACGUUCUCUGAGAGAUUAACA | 0.737 ± 0.026
UAGUCUGUCACCUCCUCUGAGAGAUUAACA | 0.726 ± 0.038
UACACUCUCACCUUCACUGAGAGAUUAACA | 0.256 ± 0.02
AUCACUGUCACCUUCUCUGAGAGAUUAACA [g2:g30:cont:t1A] | 0.734 ± 0.035
UAGUGACACACCUUCACUGAGAGAUAAACA | 0.112 ± 0.022
UUCACUCUCACCAUCUCUGAGAGAUUAACA | 0.465 ± 0.024
UUCACUGUGCACCUUCUCUGAGAGAUUAACA | 0.606 ± 0.05
UUCACUGUCACCUUCUCUGAGAGAUUAACA [g2:g29:cont:t1A] | 0.717 ± 0.03
UAGUGACAGUGGAUCUCUGAGAAAUUAACA | < 0.0001
UACACUGUCACCUUCUCUGAGAGAUGUAACA | 0.386 ± 0.051
